According to ChEMBL document CHEMBL1961873, “Compounds: GSK PKIS; Assays: Nanosyn kinase panel” (2012):

Legend:
[1] = biological target: Leukocyte tyrosine kinase receptor (Homo sapiens) (UniProt P29376); conditions: at 1 µM;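 further: each value is the mean inhibition of LTK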
[2] = biological target: Tyrosine-protein kinase Lyn (Homo sapiens) (UniProt P07948); conditions: at 0.1 µM
[3] = biological target: Tyrosine-protein kinase Lyn (Homo sapiens) (UniProt P07948); conditions: at 1 µM
[4] = biological target: Tyrosine-protein kinase Lyn (Homo sapiens) (UniProt P07948); conditions: at 0.1 µM; remark: listed apart in the source
[5] = biological target: Tyrosine-protein kinase Lyn (Homo sapiens) (UniProt P07948); conditions: at 1 µM; remark: listed apart in the source
[6] = biological target: T1, Tyrosine-protein kinase Mer (Homo sapiens) (UniProt Q12866); conditions: at 0.1 µM
T1 sequence (whole entry): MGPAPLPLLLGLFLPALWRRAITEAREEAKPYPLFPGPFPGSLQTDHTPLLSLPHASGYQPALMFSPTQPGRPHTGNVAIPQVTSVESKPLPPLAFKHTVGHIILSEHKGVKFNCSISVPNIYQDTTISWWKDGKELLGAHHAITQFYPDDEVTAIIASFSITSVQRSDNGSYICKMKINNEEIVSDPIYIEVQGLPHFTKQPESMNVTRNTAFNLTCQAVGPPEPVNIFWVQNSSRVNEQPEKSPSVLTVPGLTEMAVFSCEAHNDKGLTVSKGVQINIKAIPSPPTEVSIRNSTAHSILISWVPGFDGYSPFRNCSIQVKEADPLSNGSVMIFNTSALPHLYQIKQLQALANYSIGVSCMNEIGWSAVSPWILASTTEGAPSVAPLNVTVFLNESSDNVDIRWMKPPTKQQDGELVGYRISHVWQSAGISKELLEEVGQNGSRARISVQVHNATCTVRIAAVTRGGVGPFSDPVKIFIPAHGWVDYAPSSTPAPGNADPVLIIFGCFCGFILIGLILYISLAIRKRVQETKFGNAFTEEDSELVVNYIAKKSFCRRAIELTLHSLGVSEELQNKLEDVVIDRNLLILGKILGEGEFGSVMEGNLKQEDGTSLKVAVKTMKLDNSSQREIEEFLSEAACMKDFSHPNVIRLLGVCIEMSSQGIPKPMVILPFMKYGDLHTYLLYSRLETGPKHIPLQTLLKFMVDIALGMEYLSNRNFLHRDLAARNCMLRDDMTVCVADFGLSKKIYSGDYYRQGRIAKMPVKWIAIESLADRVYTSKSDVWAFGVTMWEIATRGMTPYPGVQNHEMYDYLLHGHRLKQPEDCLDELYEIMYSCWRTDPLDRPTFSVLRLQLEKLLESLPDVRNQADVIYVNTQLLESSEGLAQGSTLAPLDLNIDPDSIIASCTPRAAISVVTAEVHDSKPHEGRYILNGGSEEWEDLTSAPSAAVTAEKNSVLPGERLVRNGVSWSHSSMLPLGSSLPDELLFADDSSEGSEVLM

[7] = biological target: T1, Tyrosine-protein kinase Mer (Homo sapiens); conditions: at 1 µM
[8] = biological target: Hepatocyte growth factor receptor (Homo sapiens) (UniProt P08581); conditions: at 0.1 µM
[9] = biological target: Hepatocyte growth factor receptor (Homo sapiens) (UniProt P08581); conditions: at 1 µM
[10] = biological target: T2, Muscle, skeletal receptor tyrosine-protein kinase (Homo sapiens) (UniProt O15146); conditions: at 0.1 µM;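 further: values are mean inhibition of MuSK from the GSK PKIS kinase screening panel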
T2 sequence (whole entry): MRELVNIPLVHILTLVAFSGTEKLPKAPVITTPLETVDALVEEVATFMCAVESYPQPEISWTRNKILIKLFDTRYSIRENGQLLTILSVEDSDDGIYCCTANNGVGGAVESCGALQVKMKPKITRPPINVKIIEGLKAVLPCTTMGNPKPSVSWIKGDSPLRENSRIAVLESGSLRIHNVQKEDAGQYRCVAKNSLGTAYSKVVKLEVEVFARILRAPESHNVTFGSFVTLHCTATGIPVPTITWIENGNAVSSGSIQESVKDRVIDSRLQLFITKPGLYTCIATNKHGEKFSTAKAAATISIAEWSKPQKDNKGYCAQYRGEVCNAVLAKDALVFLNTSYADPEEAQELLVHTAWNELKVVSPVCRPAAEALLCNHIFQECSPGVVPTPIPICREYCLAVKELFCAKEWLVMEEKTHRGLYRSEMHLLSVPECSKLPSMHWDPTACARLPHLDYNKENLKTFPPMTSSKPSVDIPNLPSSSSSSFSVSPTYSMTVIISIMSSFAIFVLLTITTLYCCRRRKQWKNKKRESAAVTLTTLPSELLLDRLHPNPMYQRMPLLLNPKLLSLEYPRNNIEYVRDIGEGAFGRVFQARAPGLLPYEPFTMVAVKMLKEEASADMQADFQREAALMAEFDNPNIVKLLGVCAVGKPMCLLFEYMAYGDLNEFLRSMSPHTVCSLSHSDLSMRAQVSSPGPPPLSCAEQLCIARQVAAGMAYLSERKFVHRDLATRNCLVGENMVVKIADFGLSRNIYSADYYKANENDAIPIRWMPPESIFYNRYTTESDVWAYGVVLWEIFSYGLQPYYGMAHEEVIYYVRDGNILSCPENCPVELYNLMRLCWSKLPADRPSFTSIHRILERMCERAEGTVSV

Chain of Leukocyte tyrosine kinase receptor (Homo sapiens) (P29376 whole entry): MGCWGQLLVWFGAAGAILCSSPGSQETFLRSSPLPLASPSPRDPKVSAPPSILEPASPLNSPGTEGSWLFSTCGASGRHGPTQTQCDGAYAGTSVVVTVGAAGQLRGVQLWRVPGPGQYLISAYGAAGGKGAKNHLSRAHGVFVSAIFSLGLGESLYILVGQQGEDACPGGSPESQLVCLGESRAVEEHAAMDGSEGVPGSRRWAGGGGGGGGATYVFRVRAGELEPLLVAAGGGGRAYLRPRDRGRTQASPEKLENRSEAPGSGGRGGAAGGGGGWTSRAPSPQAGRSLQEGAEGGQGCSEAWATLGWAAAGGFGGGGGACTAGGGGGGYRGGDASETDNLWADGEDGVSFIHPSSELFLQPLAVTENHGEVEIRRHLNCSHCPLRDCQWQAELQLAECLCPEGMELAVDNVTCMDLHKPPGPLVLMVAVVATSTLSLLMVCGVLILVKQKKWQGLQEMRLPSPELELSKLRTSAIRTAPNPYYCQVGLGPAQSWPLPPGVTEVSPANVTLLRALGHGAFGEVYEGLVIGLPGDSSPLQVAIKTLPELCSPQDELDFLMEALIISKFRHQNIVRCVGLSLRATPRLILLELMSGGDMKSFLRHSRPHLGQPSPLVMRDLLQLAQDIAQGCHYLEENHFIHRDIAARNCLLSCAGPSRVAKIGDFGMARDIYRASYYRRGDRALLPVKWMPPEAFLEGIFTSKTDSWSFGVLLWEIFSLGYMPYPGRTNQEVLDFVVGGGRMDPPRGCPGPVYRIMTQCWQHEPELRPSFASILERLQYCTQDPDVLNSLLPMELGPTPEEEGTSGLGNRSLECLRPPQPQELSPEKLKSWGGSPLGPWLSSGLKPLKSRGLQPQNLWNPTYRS
Chain of Tyrosine-protein kinase Lyn (Homo sapiens) (P07948 2-512 limits assumed): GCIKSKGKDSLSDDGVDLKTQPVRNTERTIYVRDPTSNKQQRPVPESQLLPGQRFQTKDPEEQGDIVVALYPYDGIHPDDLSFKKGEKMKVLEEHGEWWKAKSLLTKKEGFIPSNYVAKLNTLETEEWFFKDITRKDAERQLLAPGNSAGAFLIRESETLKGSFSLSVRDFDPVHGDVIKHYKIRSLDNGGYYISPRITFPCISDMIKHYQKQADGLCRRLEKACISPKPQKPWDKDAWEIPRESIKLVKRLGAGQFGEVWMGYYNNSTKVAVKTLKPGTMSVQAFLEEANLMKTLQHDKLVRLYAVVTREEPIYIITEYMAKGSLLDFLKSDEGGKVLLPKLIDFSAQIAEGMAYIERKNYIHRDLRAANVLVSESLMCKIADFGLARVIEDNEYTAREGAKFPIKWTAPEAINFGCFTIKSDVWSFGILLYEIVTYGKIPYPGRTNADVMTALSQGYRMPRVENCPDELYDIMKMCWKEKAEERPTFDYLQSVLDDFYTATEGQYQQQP
Chain of Hepatocyte growth factor receptor (Homo sapiens) (P08581 whole entry): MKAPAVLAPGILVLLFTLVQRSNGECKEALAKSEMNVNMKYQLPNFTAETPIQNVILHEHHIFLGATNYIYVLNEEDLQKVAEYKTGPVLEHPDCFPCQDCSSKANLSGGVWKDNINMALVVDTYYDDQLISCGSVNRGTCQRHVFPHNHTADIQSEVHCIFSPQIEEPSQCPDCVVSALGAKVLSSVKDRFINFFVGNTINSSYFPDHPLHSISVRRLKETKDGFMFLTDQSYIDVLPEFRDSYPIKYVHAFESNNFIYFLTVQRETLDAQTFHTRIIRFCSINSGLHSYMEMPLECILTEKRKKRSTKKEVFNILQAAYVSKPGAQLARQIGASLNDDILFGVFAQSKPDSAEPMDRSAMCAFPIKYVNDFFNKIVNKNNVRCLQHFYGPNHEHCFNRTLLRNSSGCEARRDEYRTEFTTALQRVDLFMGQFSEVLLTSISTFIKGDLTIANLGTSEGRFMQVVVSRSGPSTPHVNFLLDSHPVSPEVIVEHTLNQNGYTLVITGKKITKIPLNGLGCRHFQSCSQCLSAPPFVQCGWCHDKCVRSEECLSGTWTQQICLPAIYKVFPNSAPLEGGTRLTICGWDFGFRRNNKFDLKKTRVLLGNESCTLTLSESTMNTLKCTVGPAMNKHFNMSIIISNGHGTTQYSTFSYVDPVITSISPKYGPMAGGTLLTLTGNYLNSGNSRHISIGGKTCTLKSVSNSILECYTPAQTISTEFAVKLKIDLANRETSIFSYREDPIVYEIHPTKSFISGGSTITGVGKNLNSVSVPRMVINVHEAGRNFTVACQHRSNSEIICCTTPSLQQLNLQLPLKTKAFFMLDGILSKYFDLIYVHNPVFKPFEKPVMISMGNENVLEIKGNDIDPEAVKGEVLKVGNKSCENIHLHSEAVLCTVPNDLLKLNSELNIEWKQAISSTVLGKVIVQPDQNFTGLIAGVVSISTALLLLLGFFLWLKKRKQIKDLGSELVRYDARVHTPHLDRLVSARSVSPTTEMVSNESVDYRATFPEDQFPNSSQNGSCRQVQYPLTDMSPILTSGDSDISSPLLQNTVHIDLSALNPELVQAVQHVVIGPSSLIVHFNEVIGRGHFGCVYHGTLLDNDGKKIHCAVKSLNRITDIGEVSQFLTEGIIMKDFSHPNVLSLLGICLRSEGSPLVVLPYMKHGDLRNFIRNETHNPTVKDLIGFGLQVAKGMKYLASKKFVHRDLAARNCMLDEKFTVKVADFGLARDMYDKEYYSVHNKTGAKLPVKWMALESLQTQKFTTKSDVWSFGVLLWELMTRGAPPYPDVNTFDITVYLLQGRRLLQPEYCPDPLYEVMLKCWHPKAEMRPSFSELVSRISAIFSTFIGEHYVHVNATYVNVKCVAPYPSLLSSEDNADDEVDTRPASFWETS

SMILES | inhibition [1] | inhibition [2] | inhibition [3] | inhibition [4] | inhibition [5] | inhibition [6] | inhibition [7] | inhibition [8] | inhibition [9] | inhibition [10]
CCn1c(-c2nonc2N)nc2ccccc21 | 1.66% | 3.33% | 2.16% | 2.02% | 0.98% | -0.11% | 1.81% | 5.36% | 2.36% | 3.36%
CCN(CC)S(=O)(=O)c1ccc(OC)c(Nc2ncc(-c3ccccc3)o2)c1 | -0.4% | 4.63% | 34.8% | 4.28% | 28.9% | 0.62% | 2.09% | 3.7% | 4.3% | -2.42%
COc1cc(N2CCN(C(C)C)CC2)ccc1Nc1nc(Nc2ccc(F)cc2C(N)=O)c2cc[nH]c2n1 | 96% | 2.75% | 2.96% | 1.54% | 1.29% | 4.46% | 8.43% | 7.18% | 0.66% | 1.72%
CCn1c(-c2nonc2N)nc2c(C#CC(C)(C)O)nc(OC[C@H](N)c3ccccc3)cc21 | 17.1% | 4.19% | 4.52% | 2.36% | 4.2% | 5.78% | 3.59% | 6.32% | 1.76% | 0.54%
Nc1nc(-c2ccc(F)cc2)c(-c2ccc3ncccc3n2)s1 | 7.86% | 9.43% | 39.4% | 7.37% | 33% | 2.57% | 5.56% | 4.07% | 10.1% | 3.45%
CCCN(CCS(C)(=O)=O)Cc1ccc(-c2ccc3ncnc(Nc4ccc(OCc5cccc(F)c5)c(Cl)c4)c3c2)o1 | 5.18% | 4.64% | 7.93% | 2.71% | 6.38% | 4.13% | 7.18% | 2.91% | 5.26% | 3.54%
COc1cc(/C=N/Nc2ncnc3[nH]ncc23)ccc1O | 12.2% | 16.8% | 63.9% | 12.6% | 59.6% | 1.2% | 9.92% | 1.87% | 14.9% | 5.09%
COc1cc(Nc2nccc(Nc3ccc4c(C)n[nH]c4c3)n2)cc(OC)c1OC | 33.3% | 49.6% | 87.4% | 44.5% | 85.6% | 3.5% | 14.4% | 1.57% | 12.3% | 21.3%
Clc1ccc(-c2nn3ncccc3c2-c2ccnc(Nc3ccccc3)n2)cc1 | 3.81% | 7.57% | 40.7% | 4.2% | 35.4% | 0.11% | 6.33% | 4.95% | 4.06% | 1.49%
Nc1ncc(-c2cccc(S(N)(=O)=O)c2)c2scc(-c3ccc(F)c(Cl)c3)c12 | 54.6% | 14% | 56.7% | 10.5% | 50% | 0.36% | 10.6% | 4.62% | 3.25% | 2.5%
O=C(Nc1n[nH]c2cc(-c3ccc(F)cc3)ccc12)C1CC1 | 2.75% | 6.61% | 5.51% | 3.7% | 3.43% | 2.14% | 2.68% | 1.03% | 0.71% | 2.93%
c1ccc(-c2nc3n(c2-c2ccc4c(c2)OCO4)CCC3)nc1 | 0.36% | 1.78% | 2.26% | 0.94% | 0.92% | 1.83% | 0.66% | 2.27% | -1.42% | 0.55%
Cc1ccc(O)cc1Nc1ccnc2cc(-c3ccccn3)ccc12 | 49.7% | 72.8% | 94.3% | 65.2% | 91.9% | 1.35% | 4.24% | 11.7% | 5.41% | 3.21%
CS(=O)(=O)CCNCc1ccc(-c2ccc3ncnc(Nc4ccc(OCc5ccccc5)c(C(F)(F)F)c4)c3c2)o1 | 3.64% | 4.35% | 10.4% | 2.65% | 2.28% | -0.65% | 1.81% | 0.49% | 5.8% | 1.44%
COC(=O)Nc1nc2ccc(S(=O)(=O)c3ccc(NC(=O)Nc4cc(C(F)(F)F)ccc4F)cc3)cc2[nH]1 | 0.53% | 3.86% | 3.43% | 1.56% | 3.05% | 0.88% | 4.05% | -2.38% | 0.66% | 2.5%
CCc1nn2ncccc2c1-c1ccnc(NC2CC2)n1 | 3.47% | 2.13% | 2.84% | 2.22% | 3.39% | 3.92% | 4.58% | 6.93% | 4.86% | 1.52%
N#Cc1c(NC(=O)c2ccc(F)cc2)sc2c1CCCC2 | 0.33% | 0.87% | 2.77% | 0.6% | 2.84% | -0.51% | 0.78% | 1% | 2.01% | 1.9%

SMILES | inhibition [1] | inhibition [2] | inhibition [3] | inhibition [4] | inhibition [5] | inhibition [6] | inhibition [7] | inhibition [8] | inhibition [9] | inhibition [10]
COC(=O)Nc1nc2ccc(Oc3ccc(NC(=O)Nc4cccc(Cl)c4)cc3)cc2[nH]1 | 1.17% | 5.13% | 13.5% | 4.25% | 11.1% | 2.64% | 2.51% | 9.7% | 12.3% | 10.2%
COc1ccc(-c2oc3ncnc(N)c3c2-c2ccc(NC(=O)Nc3cc(C(F)(F)F)ccc3F)cc2)cc1 | 11.2% | 48.4% | 94.8% | 43.3% | 93.2% | 11.7% | 66.5% | 9.34% | 63.2% | 96.6%
O=S(=O)(CCNCc1ccc(-c2ccc3ncnc(Nc4ccc(OCc5cccc(F)c5)c(Cl)c4)c3c2)o1)c1ccccc1 | 5.42% | 6.84% | 7.64% | 3.9% | 4.05% | 3.42% | 7.37% | -0.44% | 6.95% | 6.83%
NC(=O)c1sc(-n2cnc3ccc(C(F)(F)F)cc32)cc1OCc1ccccc1Br | 3.98% | 5.8% | 6.03% | 2.92% | 3.3% | 1.71% | 1.36% | 3.13% | -0.12% | 4.43%
Fc1ccc(-c2nn3ccccc3c2-c2ccncc2)cc1 | 0.03% | 0.64% | 6.12% | 0.28% | 4.71% | 1.48% | 2.6% | -1.86% | 3.37% | 3.06%
Cc1ccc2c(-c3ccnc(Nc4ccccc4)n3)c(-c3ccc(F)cc3)nn2n1 | 2.78% | 10.8% | 50.1% | 8.55% | 44.4% | 3.07% | 23.9% | 1.64% | 8.18% | 3.5%
COC(=O)c1sc(-n2cnc3cc(OC)c(OC)cc32)cc1OCc1ccccc1C(F)(F)F | 6.79% | 9.46% | 19.6% | 6.71% | 14.7% | 1.24% | 2.08% | -0.86% | 6.35% | 15.4%
[O-][S+]1CCN(Cc2ccc(-c3ccc4ncnc(Nc5ccc(OCc6cccc(F)c6)c(Cl)c5)c4c3)o2)CC1 | 7.31% | 6.15% | 8.63% | 5.42% | 7.66% | 2.54% | 31% | 11.9% | 10.6% | 3.52%
COc1cccc(-n2ncc3c(N/N=C/c4ccc(F)cc4)ncnc32)c1 | 3.69% | 19.6% | 48.7% | 14.6% | 43.9% | 3.7% | 5.19% | 2.87% | 16.6% | 3.89%
COc1cc2ncn(-c3cc(OCc4ccccc4C(F)(F)F)c(C(=O)N(C)C)s3)c2cc1OC | 1.07% | 0.76% | 10.9% | 0.93% | 8.58% | 1.59% | 2.36% | 1.4% | -4.49% | -0.19%
COc1ccc(-c2cc3c(N)ncnc3o2)cc1 | 0.01% | -0.81% | 3.66% | 1.13% | 3.28% | 0.56% | 2.01% | -2.37% | 0.32% | -1.04%
CC(C)(CO)CNC(=O)c1ccc2c(c1)/C(=N/Nc1ccc(S(N)(=O)=O)cc1)C(=O)N2 | -1.87% | -1.12% | 9.87% | -1.58% | 8.71% | -2.26% | 1.33% | 9.65% | 9.33% | 3.03%
CCCN1CCC(c2ccc(Nc3nc(Nc4cc(F)ccc4C(N)=O)c4cc[nH]c4n3)c(OC)c2)CC1 | 95% | 6.55% | 11.2% | 4.92% | 7.3% | 2.18% | 20% | 8.25% | 22.9% | 4.34%
c1cc(-c2cnn3nc(N4CCOCC4)ccc23)nc(NC2CC2)n1 | 6.33% | 3.58% | 2.39% | 2.01% | 3.12% | 1.15% | 6.24% | -2.37% | 2.41% | 4.2%
CCOc1ccc2c(-c3ccnc(Nc4cccc(C(F)(F)F)c4)n3)cnn2n1 | 1.96% | 4.33% | 4.33% | 3.97% | 3.17% | 0.97% | 3.35% | 3.01% | 3.51% | 2.25%
CNC(=O)c1cncc(/C=C/c2ccccc2Cl)c1 | 1% | 1.6% | 11.3% | 1.83% | 8.12% | 3.56% | 2.42% | 3.72% | 4.48% | 0.71%
Fc1cccc(COc2ccc(Nc3ncnc4sc(-c5ccco5)cc34)cc2Cl)c1 | 4.08% | 3.59% | 4.38% | 2.97% | 2.48% | 0.45% | 3.51% | 3.09% | 4.96% | 4.4%
